Bioassay records: PubChem BioAssay, National Center for Advancing Translational Sciences (NCATS)
Pf growth 96h – P. falciparum growth inhibition at 96 hours | P. falciparum luciferase reporter growth, 96 h | Potency, µM (series often up to 28.7 µM), for the others: at the top dose activity change, negative = inhibition, hits mostly inhibitors | 6.9% of 320,000 active | AID 504834; note: potency is the fitted concentration of half-maximal effect; % is set by controls: 0 for no effect and ±100 for the full control effect
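P. falciparum expressing integrated firefly luciferase, in erythrocytes at 2% hematocrit, 0.05% parasitemia, incubated with compounds 96 h at 37 C, 5% CO2. Growth inhibition read as loss of luminescence; two-generation exposure targets delayed-death apicoplast inhibitors.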
Shiga inhibitor – blocks Shiga toxin action in Vero cells; Vero cells, Shiga toxin protein synthesis inhibition reporter; inhibition, % at 38.7 µM; 9.2% of 290,000 active; in the data active = inhibition mostly above about 28%, no sharp cut-off; inactive = mostly below about 43%; note: 0% is about no effect
Cycloheximide cs – counter-screen hit for Shiga toxin inhibitors, cycloheximide; AID 2314; 12% of 300,000 active; cell reporter, cycloheximide protein synthesis inhibition counterscreen; max response, %; in the data active = max response mostly above about 13%, no sharp cut-off; inactive = mostly below about 14%; note: read at 38.3 µM for the half of the compounds with a filed dose; 0% is about no effect
NS1 function inh – influenza NS1 inhibition. Potency, µM (series often up to 46.1 µM), inactives show at the highest dose activity, positive = more growth. 0.4% of 270,000 active; calls by dose curve; note: potency is the fitted concentration of half-maximal effect; actives are rising curves; nearly all actives have a fitted effect of over 50% in size
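OD600 was taken as the measure of yeast growth restored by compound in an NS1-expressing S. cerevisiae strain. Cells had been washed out of glucose medium and diluted 1:100 into galactose -URA medium, pH 6.0.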
Pf growth 48h – inhibits P. falciparum growth in the first generation, 48 h. 5.9% of 310,000 active. Potency, µM (series often up to 28.7 µM), for the others: at the top dose activity change, negative = inhibition, hits mostly inhibitors. P. falciparum luciferase growth in erythrocytes, 48 h; note: potency is the fitted concentration of half-maximal effect; % is set by controls: 0 for no effect and ±100 for the full control effect
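Read-out is firefly luciferase luminescence from an integrated reporter in P. falciparum, so falling signal marks reduced parasite growth. Infected erythrocytes were at 2% hematocrit and 0.1% parasitemia (final) in Albumax-supplemented RPMI 1640.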
* marks the source's active call; other numbers are inactive results; [ ] = dose if it differs, or a comment. This is a sample that favours compounds with a hit; in the whole collection about 21% have one here. Unless noted, calls come from the whole dose curve; as a rule, active = well fitted inhibition curve with a large enough effect; inconclusive = small, poorly fitted or top-dose-only effect, or another doubt; inactive = no such curve, though single readings can be large or run the other way.

What do the screens show for `CNC(=S)NC1CC2CCCC(C1)N2Cc1ccco1` (centres undefined)?
Pf growth 96h: 34%; Shiga inhibitor: -2; Cycloheximide cs: 5; NS1 function inh: 13%; Pf growth 48h: 12%

Results for Cn1c(SCC(=O)c2ccccc2)nnc1-c1ccc(O)cc1 ?
Pf growth 96h: 20%; Shiga inhibitor: 68*; Cycloheximide cs: 35*; NS1 function inh: 13%

How did COc1cccc(-c2c(C(=O)N/N=C/c3ccc(C)o3)nnn2-c2nonc2N)c1 do in these assays?
Pf growth 96h: inconclusive; Shiga inhibitor: 3; Cycloheximide cs: -3; NS1 function inh: -2%; Pf growth 48h: inconclusive

What do the screens show for `CCC(=O)c1cc(F)c(N2CCN(C(=O)c3ccco3)CC2)cc1C`?
Pf growth 96h: inconclusive; Shiga inhibitor: 45*; Cycloheximide cs: 24*; NS1 function inh: -38%; Pf growth 48h: inconclusive

How did CN(Cc1nccn1C)C(=O)c1ccc(OC2CCN(CCc3ccccc3)CC2)cc1 do in these assays?
Pf growth 96h: inconclusive; Shiga inhibitor: -21; Cycloheximide cs: 5; NS1 function inh: 7%; Pf growth 48h: -5%

Results for CCN(CC)c1ccc(C(=O)OCC(=O)NC2CCCCC2C)cc1 (centres undefined) ?
Pf growth 96h: -2%; Shiga inhibitor: -4; Cycloheximide cs: -2; NS1 function inh: 6%

How did CCN(CC)CCCNC(=O)c1cc(-c2ccc(Cl)cc2)on1 do in these assays?
Pf growth 96h: 1%; Shiga inhibitor: 6; Cycloheximide cs: 1; NS1 function inh: 3%; Pf growth 48h: inconclusive

Results for COc1cc(NC(=O)c2cc([N+](=O)[O-])ccc2NC(=O)CNC2CCCCC2)cc(OC)c1 ?
Pf growth 96h: 12%; Shiga inhibitor: 7; Cycloheximide cs: 0; NS1 function inh: 12%; Pf growth 48h: 0.83µM*

Results for COC(=O)c1ccc(NC(=O)COc2coc(CN3CCc4ccccc43)cc2=O)cc1 ?
Pf growth 96h: 0%; Pf growth 48h: inconclusive

Results for COCCNC(=O)CN1C(=O)COc2ccc(Cl)cc21 ?
Pf growth 96h: -10%; Shiga inhibitor: -16; Cycloheximide cs: -6; NS1 function inh: inconclusive; Pf growth 48h: 34%

Results for CC1CCc2c(sc(NC(=O)COC(=O)c3ccc(O)cc3)c2C#N)C1 (centres undefined) ?
Pf growth 96h: 42%; Shiga inhibitor: 10; Cycloheximide cs: 14; Pf growth 48h: 15%

How did CSc1nsc(/C=C/Nc2ccc(Cl)cc2)c1C#N do in these assays?
Pf growth 96h: 1.2µM*; Shiga inhibitor: -20; Cycloheximide cs: -5; NS1 function inh: 13%; Pf growth 48h: 1.2µM*

Results for COCCn1c(SCC(=O)c2c(N)n(C3CC3)c(=O)[nH]c2=O)nnc1-c1cccc(C)c1 ?
Pf growth 96h: 8.3µM*; Pf growth 48h: 8.3µM*

What do the screens show for `COC(=O)C(O)(c1ccc(NC(=S)NC(=O)c2ccc(Cl)cc2Cl)cc1)C(F)(F)F` (centres undefined)?
Pf growth 96h: 19%; Shiga inhibitor: 4; Cycloheximide cs: -2; NS1 function inh: 18%; Pf growth 48h: 7%

How did CC(Oc1ccc2oc(-c3ccccc3)c(C(=O)O)c2c1)C(=O)O (centres undefined) do in these assays?
Pf growth 96h: 21%; Shiga inhibitor: -1; Cycloheximide cs: -2; NS1 function inh: -7%; Pf growth 48h: 2%

How did CCCc1ccc2oc(C(=O)N3CCC(COC)C3)c(C)c2c1 (centres undefined) do in these assays?
Pf growth 96h: inconclusive; Cycloheximide cs: 33*; NS1 function inh: -34%; Pf growth 48h: 78%

How did O=C(CNCc1ccco1)Nc1ccc(N2CCCCCC2)cc1 do in these assays?
Pf growth 96h: 0%; Shiga inhibitor: 35; Cycloheximide cs: 30*; NS1 function inh: 8%; Pf growth 48h: 17%

How did Cc1ccc(C)n1CCN1CCN(S(=O)(=O)c2ccc(F)cc2F)CC1 do in these assays?
Pf growth 96h: 13µM*; Shiga inhibitor: -7; Cycloheximide cs: -4; NS1 function inh: 1%; Pf growth 48h: inconclusive

Results for COC(=O)Cn1ccc2cc(S(=O)(=O)N3CCCCCC3)ccc21 ?
Pf growth 96h: inconclusive; Shiga inhibitor: -10; Cycloheximide cs: 4; NS1 function inh: 10%; Pf growth 48h: -4%

Results for Cc1ccc(NC(=O)c2ccc(S(=O)(=O)N3CCCC3)cc2)nc1 ?
Pf growth 96h: -6%; Pf growth 48h: inconclusive

What do the screens show for `CCCc1c(C(=O)Nc2ccc(F)cc2C)cnn1-c1ccccc1`?
Pf growth 96h: 5%; Shiga inhibitor: -6; Cycloheximide cs: 6; NS1 function inh: -40%; Pf growth 48h: -2%

How did CCCCc1ccc(NC(=O)Nc2cnccn2)cc1 do in these assays?
Pf growth 96h: 4%; Shiga inhibitor: 50*; Cycloheximide cs: 23*; NS1 function inh: -34%; Pf growth 48h: inconclusive

Results for Cc1ccccc1OCC(=O)N1N=C(C(F)(F)F)CC1(O)C(C)(C)C (centres undefined) ?
Pf growth 96h: inconclusive; Shiga inhibitor: -6; Cycloheximide cs: -2; NS1 function inh: -25%; Pf growth 48h: 10µM*

Results for OC(COc1ccc(F)cc1Cl)CN1CCC(Cc2ccccc2)CC1 (centres undefined) ?
Pf growth 96h: inconclusive; Shiga inhibitor: 1; Cycloheximide cs: -5; NS1 function inh: -4%; Pf growth 48h: 12µM*

How did C[C@H]1C2C=C[C@H]1[C@@H](C(=O)O)[C@@H]2c1c2ccc(=O)c(O)c-2oc2c(O)c(O)ccc12 do in these assays?
NS1 function inh: 5%

How did O=C(Cc1cccc(NC(=O)C2CCN(C(=O)CCc3ccccc3)CC2)c1)Nc1cccc(C(=O)N2CCCC2)c1 do in these assays?
Pf growth 96h: inconclusive; Pf growth 48h: 12µM*

Results for COc1ccc(CCNC(=O)CSc2nnc(C(C)N(C)C)n2Cc2ccccc2)cc1OC (centres undefined) ?
Pf growth 96h: -21%; Shiga inhibitor: -20; Cycloheximide cs: -2; NS1 function inh: -2%; Pf growth 48h: inconclusive

How did CC(=O)c1ccc(S(=O)(=O)N(C)CCCC(=O)N2CCN(c3ncccn3)CC2)cc1 do in these assays?
Pf growth 96h: 12µM*; Pf growth 48h: inconclusive

What do the screens show for `c1ccc(CSc2ccc(-c3ccc4c(c3)OCO4)nn2)cc1`?
Pf growth 96h: 162%; Shiga inhibitor: 38; Cycloheximide cs: 27*; NS1 function inh: -17%; Pf growth 48h: 24%

What do the screens show for `O=C(COc1ccc2ccc(=O)oc2c1)Nc1cccnc1`?
Pf growth 96h: 6%; Shiga inhibitor: -1; Cycloheximide cs: -1; NS1 function inh: -7%; Pf growth 48h: 11%

How did Cc1ccccc1OCC(=O)Nc1cc(S(=O)(=O)N2CCOCC2)ccc1N1CCCC1 do in these assays?
Pf growth 96h: 7.4µM*; Pf growth 48h: 10µM*

How did COc1ccc(OC)c(CNn2c(-c3cccc(C)c3)nc3ccccc3c2=O)c1 do in these assays?
Pf growth 96h: 8.3µM*; Shiga inhibitor: 3; Cycloheximide cs: -1; NS1 function inh: -8%
